# Laboratory results published in the supplement of paper PMC6555819.
# Experiments:
# Experiment in all cases: PBM binding z-score (relative to random genomic background probes); higher = stronger binding; sequences stand for … in GC…GCGATTGACAGCGTAGAATGAAGG
# [1] = test system: FXR:RXRa (NR concentration 270 nM, RXRa partner concentration 90 nM)
# In short: (§1)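 Custom Agilent 4×180K protein-binding microarrays carried double-stranded probes, each with a 34-nt variable region. These regions held direct-repeat seeds, single-nucleotide variants, half-site ablations and random human genomic background sequences. Ligand-free nuclear receptor dimers were incubated on the arrays for 1 h, antibodies against each partner (one per run) detected binding, and scanned fluorescence was regression-normalized. Binding z-scores take the random background probes as reference.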
# [2] = test system: LXRa:RXRa (NR concentration 270 nM, RXRa partner concentration 90 nM)
# In short: as §1
# [3] = test system: LXRa homodimer (NR concentration 270 nM)
# In short: as §1
# [4] = test system: LXRb:RXRa (NR concentration 270 nM, RXRa partner concentration 90 nM)
# In short: as §1
# [5] = test system: LXRb homodimer (NR concentration 270 nM)
# In short: as §1
# [6] = test system: PPARa:RXRa (NR concentration 270 nM, RXRa partner concentration 90 nM)
# In short: as §1
# [7] = test system: PPARg:RXRa (NR concentration 180 nM, RXRa partner concentration 90 nM)
# In short: as §1
# [8] = test system: PPARg:RXRa 270nM:90nM, anti-RXR (NR concentration 270 nM, RXRa partner concentration 90 nM)
# In short: as §1
# [9] = test system: PPARg:RXRa 30nM:10nM, anti-RXR (NR concentration 30 nM, RXRa partner concentration 10 nM)
# In short: as §1
# [10] = test system: PPARg:RXRa 90nM:30nM, anti-RXR (NR concentration 90 nM, RXRa partner concentration 30 nM)
# In short: as §1
# [11] = test system: PPARg:RXRa DBDmut IVT, anti-RXR (DBD mutation: RXRa K156A/R161A, NR concentration 270 nM, RXRa partner concentration 90 nM)
# In short: as §1
# [12] = test system: PPARg:RXRa IVT, anti-PPARg (NR concentration 270 nM, RXRa partner concentration 90 nM)
# In short: as §1
# [13] = test system: PPARg DBDmut:RXRa IVT, anti-PPARg (DBD mutation: PPARg1 K132A/R137A, NR concentration 270 nM, RXRa partner concentration 90 nM)
# In short: as §1
# [14] = test system: PPARg DBDmut IVT, anti-PPARg (DBD mutation: PPARg1 K132A/R137A, NR concentration 270 nM)
# In short: as §1
# [15] = test system: PPARg homodimer (NR concentration 180 nM)
# In short: as §1
# [16] = test system: PXR:RXRa (NR concentration 270 nM, RXRa partner concentration 90 nM)
# In short: as §1
# [17] = test system: PXR homodimer (NR concentration 270 nM)
# In short: as §1
# [18] = test system: RARa:RXR (NR concentration 270 nM, RXRa partner concentration 90 nM)
# In short: as §1
# [19] = test system: RARa homodimer (NR concentration 270 nM)
# In short: as §1
# [20] = test system: RARb:RXRa (NR concentration 270 nM, RXRa partner concentration 90 nM)
# In short: as §1
Sequence,PBM binding z-score [1],PBM binding z-score [2],PBM binding z-score [3],PBM binding z-score [4],PBM binding z-score [5],PBM binding z-score [6],PBM binding z-score [7],PBM binding z-score [8],PBM binding z-score [9],PBM binding z-score [10],PBM binding z-score [11],PBM binding z-score [12],PBM binding z-score [13],PBM binding z-score [14],PBM binding z-score [15],PBM binding z-score [16],PBM binding z-score [17],PBM binding z-score [18],PBM binding z-score [19],PBM binding z-score [20]
CTCGAAACGTCGTGCTCAGGTGAGTATACCAAAC,-0.453,-0.656,-0.383,-0.688,-0.52,-0.553,-0.362,-0.781,-0.655,-0.34,-0.582,-0.171,-0.256,0.311,-0.393,-0.468,-0.608,-0.466,-0.557,-0.265
TCTATTAGTTGATTAGGGTAACCGAAACAGCGGA,0.555,0.884,0.302,1.09,0.799,1.01,0.052,1.86,3.73,2.87,2.12,1.19,1.29,1.26,0.518,0.646,0.346,0.855,1.41,0.609
CAAACTAGGTGAAGGTCAAAGTCGGTTTGTGCCA,4.11,4.11,2.31,3.48,0.412,5.38,7.65,6.92,5.05,6.44,8.04,8.04,2.16,0.309,2.76,3.95,0.968,4.27,0.0969,3.87
CCTTACGGGCCAAGGTTATAGCACGGGTGGTACG,-0.197,0.16,-0.442,-0.247,-0.834,0.498,0.573,0.597,-0.309,-0.163,-0.837,-0.312,-1.25,-0.861,0.309,0.0685,-0.372,0.242,0.00233,1.13
CTCGAAAGGTCGGTTGAGGTGTGTATACGGATAA,1.83,1.28,-0.285,1.05,0.0615,2.13,0.162,0.619,-0.0568,0.492,-0.0512,0.529,0.177,-0.218,0.679,1.43,0.289,1.53,-0.365,2.68
GATACATGGTCAGCTAGAGGCCAGAGTATGGAAA,-0.242,-0.822,-0.541,-0.77,-1.11,-0.488,0.533,-0.14,-0.161,-0.183,-0.61,0.0448,-1.36,-0.885,-0.578,-0.344,-0.0734,-0.157,-0.619,0.819
ATCGAAAGGTCGTGAGATGAGTATACAGAAAGGC,4.78,3.98,0.0145,3,0.525,5.17,3.63,3.8,1.53,2.49,-0.3,1.61,1.59,1.02,1.18,3,0.0556,3.62,0.436,3.91
CAAACTAGGTCAAAGGTTAAAGTCGAGCCAACCA,7.41,5.99,2.37,5.56,1.22,7.61,13.6,11.3,13,13.7,8.92,9.36,6.93,5.38,5.15,5.99,0.433,8.12,2.07,5.01
AGAATGAGGTTATTAAGATTAGGGAATTGCGGTC,1.47,1.57,0.419,1.24,0.178,2.61,1.17,1.57,0.697,1.37,2.99,2.43,1.23,0.542,1.01,1.02,0.66,1.52,0.918,1.47
TCGAGTAGGTTACCAATGGGGCATTCATCTTTCT,-0.000727,1.01,-0.201,1.21,-0.516,1.23,0.329,1.33,1.28,1.18,3.66,2.75,-0.207,-0.196,0.277,0.256,-0.536,0.587,-0.332,0.994
CAGCCTAGGTCCGGGCCAGTATAGGAGGAACGTT,-0.987,-1.11,-0.834,-1.41,-1.47,-1.78,-0.191,-0.878,-0.996,-1.2,-1.2,-1.1,-2.15,-1.84,-1.61,-1.01,-0.992,-1.12,-1.43,-0.671
TCATATAGGTAAACAGGTGATAGTCCGTAAGTTA,0.91,0.907,0.318,0.806,-0.237,1.73,2.35,3.2,4.04,3.64,4.54,3.86,2.2,1.3,1.51,0.551,0.241,0.892,1.46,0.497
CCTACTGGGCCAAAAAGGTTATTGATGCCGATAA,-0.207,0.612,0.14,1.08,-0.751,2.15,0.965,1.85,0.374,1.29,3.45,2.94,-0.965,-0.43,0.601,0.934,0.529,1.67,0.386,1.15
GGAACGAGGGCAGAGTTGATAGCATCTGTCGACG,-0.283,-0.148,-0.653,-0.244,-0.788,2.39,4.04,5.15,3.38,4.85,2.1,2.85,0.19,-0.602,0.635,-0.0229,-0.145,-0.365,-0.977,1.68
ATCTCTAGGTATAAGTTCAGTGAATCCCGAGGAT,0.24,0.542,0.507,0.379,0.825,1.77,2.79,4.45,2.94,4.55,0.227,0.858,1.41,1.22,0.751,1.44,2.32,0.493,1.02,1.73
TCAGACAGGTAAAGGTAACTCAGGTACGCAGTCG,1.07,3.02,0.16,1.79,0.229,1.48,1.11,2.56,4.03,3.14,2.37,0.745,0.618,0.192,0.82,0.892,0.37,1.35,0.782,0.904
ACAGACAGGTGAGTGAGGGTAACTCAGCTGGACG,0.174,0.269,-0.243,-0.0988,-0.478,0.503,0.629,0.0987,-0.248,-0.159,0.621,0.841,-0.523,-0.675,0.225,-0.025,0.261,0.222,-0.162,0.987
CAGCCTAGGTCAGGGCCAGTATAGGAGGAACGTT,1.63,0.984,0.0185,0.506,-0.929,2.13,0.978,1.03,0.126,0.524,0.848,1.84,-0.882,-1.52,1.03,0.272,-0.731,1.2,-0.0375,3.6
CCAGACAGGCGAGAAGGTAACTCAGCCTCGATTA,-0.951,-0.595,-0.499,-0.97,-1.31,-0.764,-0.0182,-0.949,-0.723,-0.947,-0.678,-0.816,-0.981,-2.1,-0.649,-1.02,-0.455,-0.88,-0.498,-0.619
CATACAGGGTCAGCTAGGCCAGATTAGGGACGGC,4.11,2.99,-0.059,2.4,0.391,4.38,3.11,2.96,0.713,1.62,1.11,1.98,0.335,-0.106,1.45,2.26,-0.138,3.04,0.588,3.91
CCGATTAGTTGACCATAAGGGCAACCGAAGCTCG,0.669,0.102,-0.113,0.217,-0.191,0.52,0.357,0.312,-0.22,0.0545,0.626,0.151,0.0233,-0.144,0.907,0.523,0.00458,0.703,0.65,1.46
TCTATTAGTTGATTAGGGAAACCGAAACAGCGGA,0.843,0.826,0.343,0.602,0.852,0.623,-0.0137,2.16,3.69,3.2,2.16,0.295,0.834,0.978,1.03,0.624,1.07,0.778,1.68,0.394
CACGAAAGGTCGGTTGAGGTGAGTATACGGATAA,2.53,2.25,0.0219,1.7,0.387,3,0.823,1.36,0.246,0.906,0.197,1.19,1.19,0.977,1.22,3.42,0.224,2.96,0.255,3.18
TAGGCTAGGTCAGATCGGGCCAGTATACGCTATA,1.84,0.947,-0.397,0.688,-0.542,1.42,0.684,0.646,-0.0664,0.434,0.883,1.39,-0.0594,-0.524,0.195,1.54,-0.57,1.55,-0.477,3.3
GCTTACTGGTCAAAGGTTATAGCATGAATAGAAT,2.63,2.93,0.195,2.9,-0.146,4.95,8.22,7.6,6.04,7.95,1.14,3.37,1.09,1.11,0.856,3.18,0.438,4.53,0.553,2.54
GCTGGTAGATCAAGGTTAAGAAAGACTAAGCTAA,0.17,0.885,-0.138,0.378,-0.528,1.12,0.134,1.18,-0.00579,1,-0.391,0.232,-0.0433,-0.0207,-0.421,0.348,-0.246,0.69,0.451,0.949
TCTGCTAGGTCAACGATGGTCAGGTAATCTGCTA,3.43,2.96,0.163,1.53,-0.249,3.19,2.74,3.06,2.01,2.65,4.42,4.19,0.0564,-0.0875,0.216,1.61,-0.526,2.34,-0.895,3.93
GCTCGCAGGCCATTTGGGTCACTCAATGACGGGC,0.079,0.0243,-0.668,0.0952,-1.06,1.29,0.381,0.415,-0.625,-0.441,1.09,1.56,-1.82,-1.26,0.213,0.621,0.71,0.492,-0.566,1.72
